Assay results published in PubChem BioAssay (NCATS).
Inconclusive results are not listed. A number with no mark means an inactive call. The source made the active and inactive calls. The call rests on the fitted dose curve; in most records, active means well fitted inhibition curve with a large enough effect; inconclusive means small, poorly fitted or top-dose-only effect; inactive means flat fitted curve, though single readings scatter.

test system: MKL-1; test: qHTS assay to identify novel small-molecules to repurpose for Merkel cell carcinoma treatment (AID 1296009); details: MCC and control cell lines, CellTiter-Glo viability, 72 h; series mostly up to 46 µM; activity change, negative = cytotoxicity: at the top concentration; further: nearly all actives have a fitted effect of over 60% in size
How it was run: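 After compound transfer in DMSO, plates were kept 72 hr at 37 degree celsius. Luminescent ATP signal from CellTiter-Glo served as viability measure, normalized against DMSO and no-cell controls.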
On the % scale 0 is the no-effect control and ±100 the full control effect; potency means the concentration at half of the fitted maximal effect.

Compared with `COC(=O)[C@@H]1[C@H]2C[C@H]3c4[nH]c5ccccc5c4CCN3C[C@@H]2CC[C@@H]1O`, `CC[C@]1(O)C[C@@H]2CN(CCc3c([nH]c4ccccc34)[C@@](C(=O)OC)(c3cc4c(cc3OC)N(C=O)[C@@H]3C45CCN4CC=C[C@](CC)([C@H]45)[C@@H](OC(C)=O)[C@]3(O)C(=O)OC)C2)C1` (stereo not given in full) is lower in “activity change, negative = cytotoxicity” value: 6.57% for the first, -21.8% for the second.

Going from `C[C@H](NC(=O)c1sccc1OCc1ccc(Cl)cc1)c1ccccc1` to `COc1cccc(-c2cc(=O)c3ccccc3o2)c1N`, the “activity change, negative = cytotoxicity” value rises from -36.7% to 25.1%.

Going from `COc1cccc2c1CCCC2CCCN1CCN(C2CCCCC2)CC1` (stereo not given) to `COc1ccccc1N1CCN(CCCNc2cc(=O)n(C)c(=O)n2C)CC1`, the “activity change, negative = cytotoxicity” value rises from -22.6% to 0.503%.

Going from `CCCCCN(C)CCC(O)(P(=O)(O)O)P(=O)(O)O` to `CCN(CC)CCNC(=O)c1ccc(N)cc1`, the “activity change, negative = cytotoxicity” value rises from -7.78% to 4.9%.

Compared with `CCC(CC)[C@H](NC(C)=O)[C@@H]1[C@H](O)[C@@H](C(=O)O)C[C@@H]1N=C(N)N`, `Cc1c(O)cccc1C(=O)N[C@@H](CSc1ccccc1)[C@H](O)CN1C[C@H]2CCCC[C@@H]2C[C@@H]1C(=O)NC(C)(C)C` is higher in “activity change, negative = cytotoxicity” value: -11.9% for the first, -0.677% for the second.

First: Cn1c(N2CCCCS2(=O)=O)nc(C(=O)NCc2ccc(F)cc2)c(O)c1=O
Second: CC#CCn1c(N2CCC[C@@H](N)C2)nc2c1c(=O)n(Cc1nc(C)c3ccccc3n1)c(=O)n2C
The “activity change, negative = cytotoxicity” value of the first is lower: -5.55% for the first, -1.03% for the second.

Compared with `CCC(=O)O[C@]1(C(=O)CO)CC[C@H]2[C@@H]3CCC4=CC(=O)CC[C@]4(C)[C@@H]3CC[C@@]21C`, `CC1CCC(C(=O)N(c2cc(C#CC(C)(C)C)sc2C(=O)O)C2CCC(O)CC2)CC1` (stereo not given) is lower in “activity change, negative = cytotoxicity” value: 4.74% for the first, -13.7% for the second.

Compared with `CCCNC(=O)NS(=O)(=O)c1ccc(Cl)cc1`, `NC(=O)NN=Cc1ccc([N+](=O)[O-])o1` is lower in “activity change, negative = cytotoxicity” value: 2.19% for the first, -4.75% for the second.

Compared with `CC(C)OC(=O)CCCC=CC[C@@H]1[C@H](C=C[C@@H](O)COc2cccc(C(F)(F)F)c2)[C@H](O)C[C@@H]1O`, `CN(C)CCC=C1c2ccccc2COc2ccc(CC(=O)O)cc21` is higher in “activity change, negative = cytotoxicity” value: -10.9% for the first, -0.326% for the second.

Going from `COc1ccc(-c2coc3cc(O)cc(O)c3c2=O)cc1` to `COc1ccc(-c2cc(=O)c3c(O)cc(O)cc3o2)cc1O`, the “activity change, negative = cytotoxicity” value falls from 4.18% to -9.52%.

First: CC(=Cc1ccccc1)C=C1SC(=S)N(CC(=O)O)C1=O
Second: O=c1cc(-c2cccc3c2Sc2ccccc2S3)oc(N2CCOCC2)c1
The “activity change, negative = cytotoxicity” value of the first is lower: -14.8% for the first, 12.3% for the second.

First: Cc1ccc(Nc2cc(-c3cccc(N4C(=O)c5ccccc5C4=O)c3)ncn2)cc1NS(C)(=O)=O
Second: O=C(OCC#CCSc1nnc(-c2cccc3ccccc23)o1)c1cc2ccccc2s1
The “activity change, negative = cytotoxicity” value of the first is higher: 5.57% for the first, -1.78% for the second.

Compared with `Cc1cccc(C)c1OCC(C)N` (stereo not given), `CCOC(=O)C1=C(N)Oc2ccc(Br)cc2C1C(C#N)C(=O)OCC` (stereo not given) is lower in “activity change, negative = cytotoxicity” value: 12.9% for the first, -1.45% for the second.

Compared with `CCOC1OC(=O)C[C@H]1NC(=O)[C@@H]1CCCN1C(=O)[C@@H](NC(=O)c1ccc(N)c(Cl)c1)C(C)(C)C` (stereo not given in full), `CON=C(C(=O)N[C@@H]1C(=O)N2C(C(=O)OCOC(=O)C(C)(C)C)=C(C=Cc3scnc3C)CS[C@H]12)c1csc(N)n1` is higher in “activity change, negative = cytotoxicity” value: -11.6% for the first, 1.49% for the second.

Compared with `OC[C@H]1O[C@@H](n2cnc3c2NC=NC[C@@H]3O)C[C@H]1O`, `Cc1ccc([C@@H]2O[C@H](CO)[C@@H](O)[C@H](O)[C@@H]2O)cc1Cc1ccc(-c2ccc(F)cc2)s1` is higher in “activity change, negative = cytotoxicity” value: -3.6% for the first, 7.62% for the second.

For `NC(N)=Nc1nc(CSCC/C(N)=N/S(N)(=O)=O)cs1`, the “activity change, negative = cytotoxicity” value was 2.85%.

In the case of `NC1=N[C@@]2(c3cc(NC(=O)c4ccc(F)cn4)ccc3F)COC[C@@H]2CS1`, the Potency was 10.5 µM (active).
For `Clc1ccc(C(c2ccc(Cl)cc2)n2cc[n+](CC(OCc3ccc(Cl)cc3Cl)c3ccc(Cl)cc3Cl)c2)cc1` (stereo not given), the Potency was 20.9 µM (active).
For `O=C(O)c1cc(-c2ccccc2)nc2ccccc12`, the Potency was “inactive”.

For `COc1cc(O)c2c(c1)C(=O)c1cc(C)cc(O)c1C2=O`, the “activity change, negative = cytotoxicity” value was -7.77% [at 16.1 µM].
